Reference: PubChem BioAssay
Values without a mark were called inactive. Calls of active or inactive are those of the source.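 How the source made its calls, unless noted: active means compound that reduces growth-factor-driven endothelial tube area in a mixed cell culture, no cutoff stated; inactive means the rest.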

Test: inhibition of endothelial tube formation, primary screen, imaging, VEGF stimulated, CD31 staining, tube area, NPC library (AID 1117340)
Conditions: VEGF-stimulated ADSC/ECFC co-culture, at 10 µM, stronger effect = higher value

| Compound | tube area decrease |
| --- | --- |
| COC(=O)Nc1nc2ccc(C(=O)C3CC3)cc2[nH]1 | 103% (active) |
| Oc1ccc(C(O)CNCCCCCCNCC(O)c2ccc(O)c(O)c2)cc1O (stereo not drawn) | -0.1% |
| CC(=O)OC[C@H]1O[C@@H](OC(C)=O)[C@H](OC(C)=O)[C@@H]1OC(C)=O | 9.6% |
| Cc1ccccc1N=Nc1ccc(N=Nc2c(O)ccc3ccccc23)c(C)c1 | 38.9% |
| Nc1ccc(C(=O)OCC(O)CO)cc1 (stereo not drawn) | -15.4% |
| NNc1nnc(NN)c2ccccc12 | 40.1% (active) |
| Cc1ncc(CO)c(C=O)c1O | -6.1% |
| CCOC(=O)c1cc(=O)c2c(OCC(COc3cccc4oc(C(=O)OCC)cc(=O)c34)OC(=O)[C@@H](N)CCCCN)cccc2o1 | 4.5% |
| CN(C)[C@@H]1C(=O)C(C(=O)NCN2CCCC2)=C(O)[C@@]2(O)C(=O)C3=C(O)c4c(O)cccc4[C@@](C)(O)C3C[C@@H]12 (stereo partly drawn) | -7.9% |
| Nc1nc(=O)n([C@@H]2O[C@H](CO)[C@@H](O)[C@@H]2F)cc1I | 74% (active) |
| OCC(O)CS (stereo not drawn) | 27.8% |
| Nc1ccc(/C=C/c2ccc(N)cc2S(=O)(=O)O)c(S(=O)(=O)O)c1 | -11.3% |
| CC(=O)Nc1ccn(C2COC(COC(=O)c3ccccc3)O2)c(=O)n1 (stereo not drawn) | 100% (active) |
| COC1=C(OC)C(=O)C(CC=C(C)CCC=C(C)CCC=C(C)CCC=C(C)CCC=C(C)CCC=C(C)CCC=C(C)CCC=C(C)CCC=C(C)CCC=C(C)C)=C(C)C1=O | -5.2% |
| NC[C@H]1O[C@H](O[C@H]2[C@@H](O)[C@@H](O[C@H]3O[C@H](CO)[C@@H](O)[C@H](N)[C@@H]3O)[C@H](N)C[C@@H]2N)[C@H](N)C[C@H]1O | -1.5% |
| Cc1ccc(O)c(-n2nc3ccccc3n2)c1 | -28.1% |
| Nc1c(NC/C=C\COc2cc(CN3CCCCC3)ccn2)c(=O)c1=O | 1% |
| CCCCNC(=O)NS(=O)(=O)c1ccc(N)cc1 | -10.5% |
| CC(=O)c1cc2ccccc2s1 | -3.8% |
| NS(=O)(=O)c1ccc(Cl)c(S(N)(=O)=O)c1 | 12.2% |

| Compound | tube area decrease |
| --- | --- |
| CC(C)Cc1ccc(CC(=O)O)cc1 | -13.7% |
| NCC(=O)O | -10.9% |
| CC12CCC(C[N+](C)(CCC[N+](C)(C)C)C1)C2(C)C (stereo not drawn) | -11.3% |
| CN(C)C(=O)CNC(=O)Cc1ccccc1 | 7.1% |
| Cc1cccc(N(C)C(=S)Oc2ccc3c(c2)CCC3)c1 | -13.8% |
| COc1cc2c(cc1OC)C(C(C(=O)N(CCc1ccc(OC)c(OC)c1OC)CCc1ccc(OC)c(OC)c1OC)c1ccccc1)=NCC2 (stereo not drawn) | 20.6% |
| O=C1CCC(C(=O)O)N1 (stereo not drawn) | 6.4% |
| O=Cc1ccc(O)c(O)c1O | 3.3% |
| O=S(c1cc(Cl)cc(Cl)c1O)c1cc(Cl)cc(Cl)c1O | 92.8% (active) |
| CC(C)(C)c1cc(C=O)cc(C(C)(C)C)c1O | 10.5% |
| CN(CC1(C)CCCO1)S(=O)(=O)c1ccc(Cl)c(S(N)(=O)=O)c1 (stereo not drawn) | -8.9% |
| CCCCC(C)(O)CC=C[C@H]1[C@H](O)CC(=O)[C@H]1CCCCCCC(=O)OC (stereo partly drawn) | -9.4% |
| C=CCOc1cc(Cl)ccc1C(=O)NCCN(CC)CC | -13% |
| CC(=O)SCC(CC(=O)c1ccc(C)cc1)C(=O)O (stereo not drawn) | -18.7% |
| CCCCNc1ccc(C(=O)OCCN(CC)CC)cc1 | 19.5% |
| C/C=C(/C(=C/C)c1ccc(OC(C)=O)cc1)c1ccc(OC(C)=O)cc1 | 65.4% (active) |
| O=C(Nc1ccc(Oc2ccc(Cl)cc2)c(Cl)c1)c1cc(I)cc(I)c1O | 109% (active) |
| CC(=O)Nc1ccc(OC(=O)c2ccccc2OC(C)=O)cc1 | -15.2% |
| O=C(/C=C/c1ccccc1)OCc1ccccc1 | 3% |

Test: GLP1 release stimulators, primary, NCI-H716, NPC library (AID 1117341;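 active means compound raises GLP1 secretion from the human gut endocrine cells, with no numeric limit stated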; further: reference of the scale not given here)
Conditions: NCI-H716 cells, at 10 µM, stronger effect = higher value

| Compound | GLP1 secretion stimulation |
| --- | --- |
| COC(=O)Nc1nc2ccc(C(=O)C3CC3)cc2[nH]1 | -0.3% |
| Oc1ccc(C(O)CNCCCCCCNCC(O)c2ccc(O)c(O)c2)cc1O (stereo not drawn) | 4.5% |
| CC(=O)OC[C@H]1O[C@@H](OC(C)=O)[C@H](OC(C)=O)[C@@H]1OC(C)=O | -1.3% |
| Cc1ccccc1N=Nc1ccc(N=Nc2c(O)ccc3ccccc23)c(C)c1 | -8.5% |
| Nc1ccc(C(=O)OCC(O)CO)cc1 (stereo not drawn) | -0.9% |
| NNc1nnc(NN)c2ccccc12 | -3.3% |
| Cc1ncc(CO)c(C=O)c1O | -2.6% |
| CCOC(=O)c1cc(=O)c2c(OCC(COc3cccc4oc(C(=O)OCC)cc(=O)c34)OC(=O)[C@@H](N)CCCCN)cccc2o1 | 7.5% |
| CN(C)[C@@H]1C(=O)C(C(=O)NCN2CCCC2)=C(O)[C@@]2(O)C(=O)C3=C(O)c4c(O)cccc4[C@@](C)(O)C3C[C@@H]12 (stereo partly drawn) | 25.3% (active) |
| Nc1nc(=O)n([C@@H]2O[C@H](CO)[C@@H](O)[C@@H]2F)cc1I | -3.9% |
| OCC(O)CS (stereo not drawn) | 0.4% |
| Nc1ccc(/C=C/c2ccc(N)cc2S(=O)(=O)O)c(S(=O)(=O)O)c1 | -0.8% |
| CC(=O)Nc1ccn(C2COC(COC(=O)c3ccccc3)O2)c(=O)n1 (stereo not drawn) | 1.2% |
| COC1=C(OC)C(=O)C(CC=C(C)CCC=C(C)CCC=C(C)CCC=C(C)CCC=C(C)CCC=C(C)CCC=C(C)CCC=C(C)CCC=C(C)CCC=C(C)C)=C(C)C1=O | 1.9% |
| NC[C@H]1O[C@H](O[C@H]2[C@@H](O)[C@@H](O[C@H]3O[C@H](CO)[C@@H](O)[C@H](N)[C@@H]3O)[C@H](N)C[C@@H]2N)[C@H](N)C[C@H]1O | -0.3% |
| Cc1ccc(O)c(-n2nc3ccccc3n2)c1 | 4.2% |
| Nc1c(NC/C=C\COc2cc(CN3CCCCC3)ccn2)c(=O)c1=O | 4% |
| CCCCNC(=O)NS(=O)(=O)c1ccc(N)cc1 | 1.9% |
| CC(=O)c1cc2ccccc2s1 | 0.1% |
| NS(=O)(=O)c1ccc(Cl)c(S(N)(=O)=O)c1 | -0.9% |

| Compound | GLP1 secretion stimulation |
| --- | --- |
| CC(C)Cc1ccc(CC(=O)O)cc1 | -1.8% |
| NCC(=O)O | 1.3% |
| CC12CCC(C[N+](C)(CCC[N+](C)(C)C)C1)C2(C)C (stereo not drawn) | -3.2% |
| CN(C)C(=O)CNC(=O)Cc1ccccc1 | -1.3% |
| Cc1cccc(N(C)C(=S)Oc2ccc3c(c2)CCC3)c1 | -4.7% |
| COc1cc2c(cc1OC)C(C(C(=O)N(CCc1ccc(OC)c(OC)c1OC)CCc1ccc(OC)c(OC)c1OC)c1ccccc1)=NCC2 (stereo not drawn) | 4.1% |
| O=C1CCC(C(=O)O)N1 (stereo not drawn) | -3.6% |
| O=Cc1ccc(O)c(O)c1O | 3.4% |
| O=S(c1cc(Cl)cc(Cl)c1O)c1cc(Cl)cc(Cl)c1O | 27.8% (active) |
| CC(C)(C)c1cc(C=O)cc(C(C)(C)C)c1O | 0.6% |
| CN(CC1(C)CCCO1)S(=O)(=O)c1ccc(Cl)c(S(N)(=O)=O)c1 (stereo not drawn) | 2.8% |
| CCCCC(C)(O)CC=C[C@H]1[C@H](O)CC(=O)[C@H]1CCCCCCC(=O)OC (stereo partly drawn) | -1.9% |
| C=CCOc1cc(Cl)ccc1C(=O)NCCN(CC)CC | 9.1% |
| CC(=O)SCC(CC(=O)c1ccc(C)cc1)C(=O)O (stereo not drawn) | 1.4% |
| CCCCNc1ccc(C(=O)OCCN(CC)CC)cc1 | 3.7% |
| C/C=C(/C(=C/C)c1ccc(OC(C)=O)cc1)c1ccc(OC(C)=O)cc1 | 11.9% |
| O=C(Nc1ccc(Oc2ccc(Cl)cc2)c(Cl)c1)c1cc(I)cc(I)c1O | 29.8% (active) |
| CC(=O)Nc1ccc(OC(=O)c2ccccc2OC(C)=O)cc1 | -1.2% |
| O=C(/C=C/c1ccccc1)OCc1ccccc1 | -1.3% |
